Source: PubChem BioAssay
KB-V1 MDR tox = kills drug-selected multidrug resistant KB-V1 cells; KB-V1 MDR cells viability, CellTiter-Glo, 72 h; Potency, µM (series often up to 46.1 µM), most hits filed as cytotoxic; 400,000 compounds, 3.4% hits; AID 1347076; further: nearly all actives have a fitted effect of over 60% in size
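Cells of the MDR subline KB-V1 are plated, dosed with compound at multiple concentrations, and incubated 72 h at 37 degrees C; CellTiter-Glo is then added and luminescence read after 10 min.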
KB-3-1 cytotox = kills parental KB-3-1 adenocarcinoma cells | Potency, µM (top dose mostly 46.1 µM), actives largely listed as cytotoxic | KB-3-1 viability, CellTiter-Glo ATP luminescence, 72 h | 400,000 compounds, 1.4% hits; further: nearly all actives have a fitted effect of over 60% in size
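Multi-concentration cytotoxicity screen in KB-3-1 cells grown in DMEM lacking phenol red with 10% FBS. After 72 h at 37 °C with compound, ATP-dependent luminescence was recorded.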
SW480 rereplic = induces DNA re-replication in SW480 colon adenocarcinoma cells. 340,000 compounds, 1.8% hits. SW480 DNA re-replication, Hoechst DNA content imaging, 48 h. Potency, µM (highest dose often 46.1 µM), usual class: activators; further: nearly all actives have a fitted effect of over 55% in size
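Treated cells incubate 48 hr (37 C, 5% CO2), are stained 40 min with Hoechst, and nuclear fluorescence is enumerated; a rise in nuclei with high DNA signal marks re-replication.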
MCF10A rerep = inducers of DNA re-replication in MCF 10A breast cells; MCF 10A DNA re-replication, Hoechst nuclear intensity, 48 h; 350,000 compounds, 2.9% hits; AID 624296; Potency, µM (top dose mostly 46.1 µM), actives largely listed as activators; further: nearly all actives have a fitted effect of over 50% in size
RORg inh = blocks mouse ROR gamma transcriptional activity | P51450 | Drosophila S2 Gal4-RORgamma UAS-luciferase reporter, 20 h | Potency, µM (series often up to 53.6 µM), hits mostly inhibitors | 310,000 compounds, 5.4% hits | AID 2551; further: nearly all actives have a fitted effect of over 60% in size
Target sequence (P51450 whole entry, looked up, the tested form may be a part): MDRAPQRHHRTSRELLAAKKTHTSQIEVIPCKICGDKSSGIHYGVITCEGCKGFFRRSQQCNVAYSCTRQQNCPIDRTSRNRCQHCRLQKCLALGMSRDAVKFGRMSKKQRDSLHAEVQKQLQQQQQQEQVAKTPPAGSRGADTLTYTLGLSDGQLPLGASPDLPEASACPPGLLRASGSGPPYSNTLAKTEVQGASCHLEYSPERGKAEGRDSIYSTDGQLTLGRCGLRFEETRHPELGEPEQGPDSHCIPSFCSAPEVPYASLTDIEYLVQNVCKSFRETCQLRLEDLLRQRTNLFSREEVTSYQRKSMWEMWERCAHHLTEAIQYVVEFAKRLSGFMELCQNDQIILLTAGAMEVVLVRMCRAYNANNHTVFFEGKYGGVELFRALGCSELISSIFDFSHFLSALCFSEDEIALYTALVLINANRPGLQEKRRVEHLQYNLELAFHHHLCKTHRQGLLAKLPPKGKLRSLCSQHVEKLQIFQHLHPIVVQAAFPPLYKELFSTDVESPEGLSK
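Drosophila S2 cells stably expressing Gal4-DBD/mouse RORγ fusion under metallothionein promoter plus UAS-luciferase; compound 1 h, then 700 uM CuSO4 induction for 20 h at ambient temperature; inhibition read as reduced luminescence.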
VP16 counter = counter-screen for ROR gamma inhibitors: Gal4-VP16 reporter. Drosophila S2 Gal4-VP16 UAS-luciferase, luminescence, 20 h. Potency, µM (highest dose often 53.6 µM), usual class: inhibitors. 310,000 compounds, 3.5% hits. AID 2546;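 further: Gal4-VP16 expression switched on by copper sulfate through the metallothionein promoter; nearly all actives have a fitted effect of over 50% in size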
Large screens that a line does not name were inactive; ! = not active in a repeat. Only some compounds are listed: those with a hit (about 10% of all), similar ones and a draw of the others. The call rests on the fitted dose curve; in most records, active means well fitted curve in the direction sought with a large enough effect; inconclusive means small, poorly fitted or top-dose-only effect, or another doubt; inactive means no such curve, though single readings can be large; an effect the other way counts as inactive or inconclusive.

O=C(NC[C@H](O)c1ccccc1)c1ccccc1	none (no result: KB-V1 MDR tox, KB-3-1 cytotox, SW480 rereplic, MCF10A rerep)
COc1cc(/C=C2\NC(=S)N(C)C2=O)ccc1OCc1cccc(F)c1	MCF10A rerep inconclusive, RORg inh inconclusive, VP16 counter inconclusive
Cc1cc2n(n1)SC(Nc1ccc(F)cc1)N2 (stereo unspecified)	SW480 rereplic inconclusive, RORg inh inconclusive, VP16 counter inconclusive
CCCCNC(=O)/C=C/c1cccs1	KB-V1 MDR tox inconclusive
CC(C)C[C@@H](CN1CCC[C@H]1CN1C(=O)C(=O)NC[C@@H]1Cc1ccccc1)N1C[C@H](Cc2ccc(O)cc2)N(CC2CCCCC2)C(=O)C1=O	none (no result: SW480 rereplic, MCF10A rerep, RORg inh, VP16 counter)
COc1ccccc1C(=O)Nc1ccccc1C(=O)OCc1cc(=O)n2ccsc2n1	none (no result: SW480 rereplic, MCF10A rerep, RORg inh, VP16 counter)
Cc1cccc(Nc2cc(C)c3c(O)cccc3n2)c1C	KB-3-1 cytotox inconclusive, SW480 rereplic 21µM, MCF10A rerep inconclusive, VP16 counter inconclusive
Cc1cc(C)c2oc(-c3cccc(NC(=O)COc4ccc(Cl)cc4C)c3C)nc2c1	KB-3-1 cytotox inconclusive (no result: SW480 rereplic, MCF10A rerep, RORg inh, VP16 counter)
Cc1ccc(C)c(NC(=S)NCc2cccs2)c1	RORg inh 3.98µM, VP16 counter 11.2µM
Cc1ccccc1N=C1SCC(=O)N1Cc1ccccc1	KB-V1 MDR tox inconclusive
COc1ccc(/C=N\NC(=O)CCc2c(C)n[nH]c2C)c(OC)c1OC	none
COC(=O)c1cn(-c2nc3ccccc3s2)nn1	none (no result: SW480 rereplic, MCF10A rerep, RORg inh, VP16 counter)
COc1cccc(OCC(=O)N(C)Cc2nc(-c3cccc(C)c3)no2)c1	KB-V1 MDR tox 23µM
CC(C)Cc1ccc(-c2cc3nc(NCCOc4ccccc4)ccn3n2)cc1	none (no result: SW480 rereplic, MCF10A rerep, RORg inh, VP16 counter)
COc1ccc([C@]23Cc4ccccc4C(O2)c2c(cc(C)n(Cc4ccccc4)c2=O)O3)cc1	VP16 counter inconclusive (no result: KB-V1 MDR tox, KB-3-1 cytotox, SW480 rereplic, MCF10A rerep)
Cc1occc1C(=O)Nc1sc2c(c1C(N)=O)CCC(C(C)(C)C)C2 (stereo unspecified)	none
CN1CCN(C(=S)c2cn(CCOc3ccccc3)c3ccccc23)CC1	KB-V1 MDR tox inconclusive, RORg inh 11.2µM, VP16 counter inconclusive
Cc1ccccc1C(=O)NC(=S)Nc1sc2c(c1C#N)CCC(C)C2 (stereo unspecified)	RORg inh 7.9µM, VP16 counter inconclusive
CCOc1ccc(Br)cc1C(=O)N/N=C/c1cccc(C)n1	MCF10A rerep 18µM
Cc1ccc(-c2csc(NC(=O)c3c(C)noc3C)n2)cc1	KB-V1 MDR tox inconclusive, SW480 rereplic 1.6µM, MCF10A rerep inconclusive (no result: RORg inh, VP16 counter)
COc1ccc(Cn2nnnc2C(c2ccccn2)N2CCN(c3ccc(O)cc3)CC2)cc1 (stereo unspecified)	none (no result: SW480 rereplic, MCF10A rerep, RORg inh, VP16 counter)
CCN(CC)c1ccc(/C=N/NC(=S)NCc2ccco2)cc1	KB-V1 MDR tox inconclusive, KB-3-1 cytotox 18µM, SW480 rereplic inconclusive, MCF10A rerep inconclusive, RORg inh 1.8µM, VP16 counter 3.2µM
Cc1ccc(NC(=O)CSc2nc3ccccc3c(=O)n2CCCC(=O)N2CCCC2)cc1	KB-V1 MDR tox inconclusive, KB-3-1 cytotox 6.31µM, SW480 rereplic inconclusive
COc1cc(NC(=O)CSc2nc(C)c(C(=O)Nc3ccccc3)c(-c3ccc(OC)c(OC)c3)c2C#N)c(OC)cc1Cl	none (no result: SW480 rereplic, MCF10A rerep, RORg inh, VP16 counter)
COc1ccc(C(=O)CC(=O)C(=O)Nc2cc(OC)c(OC)c(OC)c2)cc1	RORg inh inconclusive, VP16 counter inconclusive
O=C(O)c1ccccc1C(=O)N1CCN(c2cccc(Cl)c2)CC1	none
CCc1cccc(OCC(=O)Nc2cc(Cl)ccc2-n2cncn2)c1	SW480 rereplic 4.6µM, MCF10A rerep inconclusive (no result: RORg inh, VP16 counter)
CCN(CC)CCCN(C(=O)c1cccs1)c1nc(-c2ccc(OC)cc2)cs1	KB-V1 MDR tox 8.2µM, KB-3-1 cytotox inconclusive, SW480 rereplic 18µM, MCF10A rerep inconclusive
COc1ccc(Cl)cc1C(=O)NCC(c1ccc(N(C)C)cc1)N1CCOCC1 (stereo unspecified)	none (no result: SW480 rereplic, MCF10A rerep, RORg inh, VP16 counter)
COc1ccc(N2CCN(C(=O)COC(=O)CNC(=O)c3cccc(OC(F)F)c3)CC2)cc1	KB-V1 MDR tox inconclusive (no result: RORg inh, VP16 counter)
CCc1noc(C)c1C(=O)Nc1nc(-c2ccc(Cl)cc2Cl)cs1	KB-V1 MDR tox inconclusive, KB-3-1 cytotox inconclusive, MCF10A rerep 16µM, RORg inh inconclusive, VP16 counter inconclusive
Cn1c(CCN2CCN(c3ccccn3)CC2)nc2cc(NC(=O)COc3ccc(Cl)cc3)ccc21	KB-V1 MDR tox inconclusive, SW480 rereplic 7.3µM
CCOC(=O)CC1(CCc2ccccc2)Oc2ccccc2N1S(=O)(=O)c1ccc(C)cc1 (stereo unspecified)	KB-V1 MDR tox inconclusive, KB-3-1 cytotox 18µM (no result: SW480 rereplic, MCF10A rerep, RORg inh, VP16 counter)
CC1=C(CC/C(C)=N/NC(N)=S)C(C)(C)CCC1	KB-3-1 cytotox inconclusive, SW480 rereplic 11µM, MCF10A rerep 13µM, RORg inh 1.8µM, VP16 counter 2.8µM
C[C@@H](C(=O)Nc1ccc2ccccc2c1)[C@H]1C[C@]1(C)[C@H](NC(=O)c1ccccc1)c1ccccc1	RORg inh inconclusive (no result: KB-V1 MDR tox, KB-3-1 cytotox, SW480 rereplic, MCF10A rerep)
COc1ccc2cc1Oc1cc3c(cc1OC)CC[N+](C)(C)C3Cc1ccc(cc1)Oc1c(OC)c(OC)cc3c1C(C2)[N+](C)(C)CC3 (stereo unspecified)	none (no result: KB-V1 MDR tox, KB-3-1 cytotox)
CCOc1ccc(S(=O)(=O)N2Cc3ccccc3CC2C(=O)Nc2ccc(NC(C)=O)cc2)cc1 (stereo unspecified)	none (no result: SW480 rereplic, MCF10A rerep, RORg inh, VP16 counter)
COc1ccc(/C=N\NC(=O)c2ccccc2Br)cc1COc1ccccc1	SW480 rereplic inconclusive
CN(C1CCCCC1)S(=O)(=O)c1ccc(C(=O)N2CCN(c3nc4ccccc4s3)CC2)cc1	KB-V1 MDR tox 2.6µM, RORg inh inconclusive
S=C1NC2=C(C(c3ccc(Br)cc3)N1)N1CCC2CC1 (stereo unspecified)	SW480 rereplic inconclusive, RORg inh 8.91µM
Cc1nn(S(=O)(=O)c2ccc(C(C)(C)C)cc2)c(C)c1S(=O)(=O)N1CCC(C)CC1	none (no result: SW480 rereplic, MCF10A rerep, RORg inh, VP16 counter)
Clc1cccc(-n2ncc3c(NC4CCCCC4)ncnc32)c1	KB-3-1 cytotox inconclusive (no result: SW480 rereplic, MCF10A rerep, RORg inh, VP16 counter)
CC(CCNC(=O)c1ccccc1)(CCNC(=O)c1ccccc1)[N+](=O)[O-]	KB-V1 MDR tox 15µM (no result: RORg inh, VP16 counter)
CCC(C)c1ccccc1NC(=O)COc1ccc(-c2nnco2)cc1 (stereo unspecified)	none (no result: RORg inh, VP16 counter)
Clc1ccc(OCc2nnc(SCc3nc4ccccc4[nH]3)n2Cc2ccco2)cc1	KB-V1 MDR tox 5.8µM, KB-3-1 cytotox inconclusive, RORg inh inconclusive, VP16 counter inconclusive
CCn1c(C)nc2cc(C(=O)N/N=C(\C)c3ccccc3O)ccc21	KB-V1 MDR tox inconclusive, RORg inh 0.63µM, VP16 counter 0.63µM
COc1ccc(C(CNc2ncnc3sc(C)c(C)c23)N(C)C)cc1 (stereo unspecified)	KB-V1 MDR tox 10.3µM, KB-3-1 cytotox inconclusive, SW480 rereplic inconclusive, MCF10A rerep inconclusive
CCOc1ccc(C(=O)c2oc3ccccc3c2NC(=O)Cc2coc3cc(C)cc(C)c23)cc1	none (no result: SW480 rereplic, MCF10A rerep, RORg inh, VP16 counter)
CN(NS(=O)(=O)c1ccc(F)cc1)c1ncc(C(F)(F)F)cc1Cl	RORg inh 3.16µM, VP16 counter 6.31µM
COC(=O)c1ccc2nc(-c3ccc(S(C)(=O)=O)cc3)cn2c1	none
